Measurements: ChEMBL document CHEMBL3988442, “University of Dundee, Small-Polar-MMV Screening Library” (2021)
Out of some 48,000 compounds screened, about 13,000 (27%) showed an effect of 50% or more. Some of the results follow.

Test system: Wolbachia pipientis
Assay: Anti-Wolbachia Cell-Based Screen
Format: functional
Set-up: scale not given: in the data most compounds retested in dose-response had high values
Conditions: 5 µM

SMILES	Percent Effect
CC(C)Oc1ccc(C(=O)Cn2cnnc2[S+](C)[O-])cc1 (configuration not stated)	6.636%
CS(=O)(=O)N1CCCC(Cc2cncc(Br)c2)CC1 (configuration not stated)	127%
Cc1oc(-c2ccc(F)cc2F)nc1CN1C[C@@H](C)O[C@@H](C)C1	30.19%
Nc1nccnc1C(=O)N(Cc1ccccc1O)CC1CCCO1 (configuration not stated)	-11.08%
Cn1c(NCC(=O)N2CCCC2)c(C#N)c(=O)n(C)c1=O	6.318%
CN(C)C(=O)[C@@H]1C[C@@H]2CCN(Cc3ccc4c(c3)OCO4)C[C@@H]2O1.O=C(O)C(F)(F)F	-14.9%
CCCn1ccnc1CN1C[C@@H](CN2CCCCC2)[C@@H](CO)C1	-0.9532%
Cc1ccc(CN(Cc2cccnc2)C2CC(C)(C)NC(C)(C)C2)s1.O=C(O)CC(O)(CC(=O)O)C(=O)O	9.465%
Cc1ccc(CNC(=O)CN(CCC(N)=O)c2ccc(F)cc2)cc1	105.8%
O=C1Nc2ccccc2NC12CCN(c1cccc(C(F)(F)F)n1)CC2	-10.36%
COCC(C)NC(=O)c1cncc(Br)c1 (configuration not stated)	15.5%
Cc1nccn1C1CCCN(C(=O)c2cccc(-n3cccc3)c2)C1 (configuration not stated)	98.3%
Cc1nc(CN(C)C2CCN(Cc3sc(C)nc3C)C2)no1 (configuration not stated)	-5.233%
Cn1c(Nc2cn[nH]c2)c(C#N)c(=O)n(C)c1=O	-4.688%
CN1CCCC2(CCN(Cc3cncn3C3CCCCC3)C2)C1=O (configuration not stated)	-0.6007%
Cc1ccc2c(c1)C(NCc1ccccn1)CC2 (configuration not stated)	6.59%
Cc1cc(NC(=O)Cc2ccccc2O)cnc1N1CCCCC1	13.35%
Cc1nc(C)n(CC2CCCN2c2ncnc3ccsc23)n1 (configuration not stated)	106.3%
Cc1cnn(CC2CCCN2C(=O)c2cccc(CC#N)c2)c1 (configuration not stated)	-7.7%
CCOC(C)c1nc(CN2CCNCC2)cs1 (configuration not stated)	1.236%
CNC(=O)NCC1CCC2(CCN(C(=O)c3cccnc3)CC2)CO1.O=C(O)C(F)(F)F (configuration not stated)	102.7%
CC1(C)CC(N(Cc2ccccc2)Cc2ncc[nH]2)CC(C)(C)N1.O=C(O)CC(O)(CC(=O)O)C(=O)O	109.1%

SMILES	Percent Effect
CN1CCN(CCc2ncnn2-c2ccc3c(c2)OCO3)CC1	-0.8313%
CCc1nc(C)c(C(C)N(C)CCc2ccccn2)s1 (configuration not stated)	10.86%
Cc1cc(CN2CCN(C(=O)NCc3ccc(C)s3)CC2)no1	0.1424%
Cc1cc(F)ccc1-n1cc(O)c(C(=O)NCC2(O)CCC2)n1	99.53%
O=C(c1cccnc1-n1cncn1)N1CCN(c2ccccc2)CC1	-6.157%
Cc1ccc(C#N)c(N2CCCC(c3nccn3Cc3cscn3)C2)n1 (configuration not stated)	8.413%
C[C@@H]1CN(Cc2cc(C(F)(F)F)ccc2F)CC[C@@]1(O)C1CC1	18.84%
CCCN1CCN(C(=O)c2ccc3nc(C)oc3c2)[C@H]2CS(=O)(=O)C[C@H]21	-5.857%
Cc1cccc(CN2C(=O)CC[C@@H]3[C@H]2CCN3Cc2cccnc2)n1.O=C(O)C(F)(F)F.O=C(O)C(F)(F)F.O=C(O)C(F)(F)F	-1.034%
O=C(NCc1cc[nH]n1)N1CCC(Oc2ccccc2Cl)CC1	-25.2%
Cc1ccc(CN2CCC3(CC2)CC(c2cccnc2)C(=O)N3C)o1.O=C(O)C(F)(F)F.O=C(O)C(F)(F)F (configuration not stated)	111.7%
Cc1ncsc1CN1CC(C)(C2CC2)CC1=O (configuration not stated)	-4.839%
Cc1nc2c(c(C)c1CC(=O)NCc1ccc(F)cc1)c(=O)[nH]n2C	91.6%
CC(NC(=O)Cn1ccc(=O)n(C)c1=O)c1ccccc1F (configuration not stated)	122%
CCc1nc(CN(C)C2CCCN(c3cccnn3)C2)no1 (configuration not stated)	81.94%
O=C(O)C(c1ccc(O)cc1)N1CCC(N2CCSCC2)CC1 (configuration not stated)	107.3%
NC(=O)Nc1cccc(C(=O)N(Cc2ccncc2)C2CC2)c1	8.655%
Cc1cnn(CC2CCCN2CC(=O)Nc2cc(C)no2)c1 (configuration not stated)	114.2%
Cc1ccc2nc(C(=O)N3CC(n4nc(C)cc4C)C3)cn2c1	-3.622%
Cc1ccc(OCc2nnc(SCC3CCCN(C)C3)o2)cc1 (configuration not stated)	8.956%
Cc1nc(CN2CCCC(NCc3c(C)nc4sccn34)C2)no1 (configuration not stated)	-4.535%
CC(=O)N1CCC(NS(=O)(=O)c2cccnc2)CC1	4.265%

SMILES	Percent Effect
Cc1ccc(CN2CCCC(c3nn(C)c4nccnc34)C2)s1 (configuration not stated)	125.3%
CC(NCc1ccc(Cl)o1)c1nnc2n1CCCC2 (configuration not stated)	-1.685%
CCn1nc(C)c(C(C)NC(=O)c2cccc(NCC(=O)O)c2)c1C (configuration not stated)	-10.01%
Cc1c[nH]nc1C1CCN(C(=O)C2CCCC2)C1 (configuration not stated)	108.3%
CN(Cc1cnc(C(C)(C)C)nc1)Cc1nc2ccc(F)cc2[nH]1	92.92%
COc1ccc2nnc(CCC(=O)Nc3nc(C)c(C)s3)n2n1	119%
O=C(O)C(F)(F)F.c1csc(CN2C[C@H](OCC3CC3)[C@H]3COC[C@H]32)n1	114.6%
Cc1ccc(C(=O)N(C)CC(=O)Nc2cccc(C)n2)cn1	-9.643%
CC(C)(C)C(=O)N[C@H]1C[C@@H](Cc2cc(CN3CCOCC3)on2)C1(C)C	-2.41%
O=C(C1CN(Cc2ccsc2)Cc2ccnn2C1)N1CCCC1.O=C(O)C(F)(F)F.O=C(O)C(F)(F)F (configuration not stated)	5.087%
CN1CCN(Cc2cn3c(n2)CNCC3)CC1.Cl.Cl.Cl	-6.492%
CCN1CCCCC1C(=O)N1CCC(OCCOC)CC1 (configuration not stated)	73.16%
O=C(C1CCS(=O)(=O)C1)N1CCN(c2cnccn2)CC1 (configuration not stated)	-8.289%
CC(C)CC(=O)Nc1ccc2c(c1)ncn2CC(=O)NCCN(C)C	122%
CN(Cc1ccco1)C[C@H]1OC[C@@H]2CCN(Cc3cccs3)C[C@@H]21.O=C(O)C(F)(F)F.O=C(O)C(F)(F)F	-12.79%
Cc1nc(CN2CCC(C(=O)O)(n3ccc(-c4ccco4)n3)CC2)co1	4.507%
COCCN1CCN(Cc2cccc(C(=O)N(C)C)c2)CC1C (configuration not stated)	-4.413%
CN(C)CC(=O)N1CCOC2(CCCN(c3ncccc3F)C2)C1.O=C(O)C(F)(F)F.O=C(O)C(F)(F)F (configuration not stated)	6.33%
Cc1cc(C(=O)N[C@H]2CC[C@@]3(CCC(=O)N3CC3CC3)CC2)no1	-41.45%
CCOC(=O)N1[C@@H](c2ccco2)[C@@H](CO)C[C@]12CCCCNC2=O	109.7%
N#Cc1ccc(N2CCCC3(CCC(=O)N3CC3CC3)CC2)nc1.O=C(O)C(F)(F)F (configuration not stated)	105.4%
Cc1nc(CN(C)C2CCN(CCCc3ccccc3)C2)no1 (configuration not stated)	119.3%

SMILES	Percent Effect
Cc1ccc(F)c(OC2(C(=O)O)CCN(C(=O)N3CCCC3)CC2)c1	-14.67%
Cc1noc(NC(=O)c2ccc(C)c(F)c2)n1	6.644%
COc1cccc(CCNC(=O)CCS(=O)(=O)C2CCCC2)c1	1.804%
Cc1cccc(CN2C(=O)C[C@H]3[C@@H]2CCN3Cc2ccc(F)cc2)n1.O=C(O)C(F)(F)F.O=C(O)C(F)(F)F	93.32%
Cc1cc(N2CCC(O)CC2)nc(C)n1	10.82%
COCCC1(C(=O)O)CCCN(CCc2ccccc2)C1 (configuration not stated)	-4.304%
CCc1ccc2nc(C)cc(C(=O)N[C@@H]3CCCNC3)c2c1	-27.02%
O=C(Cc1ccsc1)N1CCCC2(COCCN(CC3CC3)C2)C1.O=C(O)C(F)(F)F (configuration not stated)	-6.273%
Cc1ccc(CNc2cnn(CC(F)F)c2)cc1C	-20.79%
CS(=O)(=O)N1CCCC(Cc2ccnc3ccncc23)CC1 (configuration not stated)	72.88%
CC(C)N(C)C(=O)C1=NOC2(CCN(C(=O)c3ccccn3)C2)C1 (configuration not stated)	12.65%
COc1ccccc1CCNC(=O)N(C)C(C)CS(C)(=O)=O (configuration not stated)	-10.73%
Cc1c[nH]c(CN2CCCCC2CCn2cccn2)c(C)c1=O (configuration not stated)	21.06%
c1ccc2c(c1)CC(Cc1cc(N3CCCC3)cnn1)CO2 (configuration not stated)	9.635%
CN1CCN(C2CCN(CCOc3ccccc3)CC2)C1=O	94.15%
CCc1c(O)nc(SCC(=O)Nc2ccccc2)n(C(C)CC)c1=O (configuration not stated)	-0.04082%
O=C(O)c1cccnc1CN(Cc1ccsc1)C1CC1	-4.109%
Cc1nc2c(c(N3CC=CC3)n1)CCN(c1ncccc1C(N)=O)CC2	-4.106%
CCOc1cccnc1C(=O)N1CC=C(c2ccc(O)cc2)CC1	-4.198%
CC(O)CNC(=O)NCc1cccnc1OC1CCCC1 (configuration not stated)	3.42%
Cc1cccc(CN2CCC3(CC2)CC(c2cccnc2)C(=O)N3C)n1.O=C(O)C(F)(F)F.O=C(O)C(F)(F)F (configuration not stated)	108%
CCC1CN(CCC(=O)N(C)C)CCN1CCOC (configuration not stated)	-4.079%

SMILES	Percent Effect
CC(Oc1ccc(F)cc1)C(=O)N(CC(N)=O)C1CCCC1 (configuration not stated)	-8.353%
CCS(=O)(=O)N1CCc2ccc(NC(=O)Nc3cccc(C)c3)cc21	127.7%
CCOC(C(=O)N1CCn2c(C)nnc2C1)c1ccccc1 (configuration not stated)	-1.753%
OCC1CCCN1c1cc(NCCc2c[nH]c3ccccc23)ncn1 (configuration not stated)	7.134%
Cc1nccc(CNS(=O)(=O)N2CCCC2c2ccc(C)o2)n1 (configuration not stated)	-6.689%
CNc1cc(C)nc(NC2CCCN(C3Cc4ccccc4C3)C2)n1 (configuration not stated)	9.514%
CCc1[nH]c2c(CNc3cncc(C(=O)OC)n3)cc(C)cc2c1C	11.12%
CCc1nc(CC(=O)Nc2cnn(CC3CCCO3)c2)cs1 (configuration not stated)	-8.649%
CN(CCOc1ccccc1)C(=O)Nc1cccn(C)c1=O	-7.911%
Cc1[nH]nc(CCC(=O)N2CCOC(CCc3ccccc3)C2)c1C (configuration not stated)	-1.139%
O=C(NCCSc1cnn[nH]1)c1c[nH]nc1C1CCCCC1	-9.483%
CC1CCN(Cn2nc(-c3ccc(F)cc3)oc2=O)CC1	4.807%
COc1ccccc1N1CCN(C(=O)CSCC2CC2)C(C)C1 (configuration not stated)	12.11%
O=C(O)CSc1nnc(-c2cn[nH]c2)n1-c1ccccc1Cl	-15.15%
CCc1nc(CC)n(CC(=O)N(C)CC(F)(F)F)n1	0.1098%
Cc1cccn2cc(CN3CCCC(c4ccn[nH]4)C3)nc12 (configuration not stated)	3.062%
CC1(C)CC1(C(=O)N1CC(c2cccnc2)C1)c1ccccc1F (configuration not stated)	-22.23%
CCN(CC)[C@H]1COC[C@@H]2CN(Cc3cnn(C)c3)C[C@@H]21	13.67%
N#CCCN(Cc1ccco1)C(=O)CCCNC(=O)c1ccccc1	3.869%
